# uPA generation – cell surface uPA generation inhibition; AID 540303; 0.31% of 330,000 active; Potency, µM (titrated, usually from 38.3 µM), for inactives: at the highest dose activity change, negative = inhibition, usual class: inhibitors; cell surface uPA generation assay, qHTS; active = well fitted inhibition curve with a large enough effect; inconclusive = small, poorly fitted or top-dose-only effect; inactive = no such curve, though single readings can be large or run the other way; tested in mouse RAW 264.7 cells; also: potency is read from the fitted curve at half-maximal effect; nearly all actives have a fitted effect of over 55% in size
# DT40 TDP1 no CPT – qHTS for Inhibitors of human tyrosyl-DNA phosphodiesterase 1 (TDP1): qHTS in cells in absence of CPT | DT40 Tdp1-/- hTDP1 cells, no CPT, ATP luminescence, 48 h | Potency, µM (doses to about 46.2 µM), for inactives: at the top dose activity change, negative = growth inhibition, actives largely listed as inhibitors | 15% of 420,000 active | AID 686978, 2013; also: potency is read from the fitted curve at half-maximal effect; nearly all actives have a fitted effect of over 55% in size
#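 Readout: luminescence from CellTiter-Glo after 30 min in the dark at RT. Cells: DT40 Tdp1-/- with stable hTDP1, 400/well. Exposure: compounds alone, ≥48 hr, 37 °C.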
# TDP1 cell CPT – growth inhibition of DT40 Tdp1-/-;hTDP1 cells with camptothecin (screen for TDP1 inhibitors); chicken DT40 Tdp1-/-;hTDP1 cells + 20 nM CPT, ATP luminescence, 48 h; Potency, µM (titrated, usually from 46.2 µM), for the others: at the top dose activity change, negative = growth inhibition, most hits filed as inhibitors; 12% of 420,000 active; also: potency is read from the fitted curve at half-maximal effect; nearly all actives have a fitted effect of over 55% in size
#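 Cell growth measured by CellTiter-Glo luminescence after a minimum 48 h, 37 C compound exposure with 20 nM CPT in Tdp1-knockout DT40 cells stably expressing hTDP1, seeded 400/well; qHTS titration format.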
# HT1080NT lethal – kills 2HG-producing HT-1080-NT fibrosarcoma cells; HT-1080-NT fibrosarcoma viability, CellTiter-Glo ATP luminescence, 48 h; Potency, µM (titrated, usually from 46.1 µM), for inactives: at the top dose activity, negative = less viability, hits mostly cytotoxic; 1.6% of 360,000 active;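 also: NT is the 2HG producing partner of a matched IDH1 knockdown line; potency is read from the fitted curve at half-maximal effect; 0% = DMSO-treated cells and -100% = media-only wells without cells; nearly all actives have a fitted effect of over 55% in size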
#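 Fibrosarcoma NT cells, 750 per well in 5% FBS RPMI, were exposed to compound for 48 hours. Viability: CellTiter-Glo luminescence.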
# IL1B secr inh – inflammasome signaling inhibition, IL-1 beta readout | THP-1 LPS/ATP IL-1B secretion, AlphaLISA, 16 h; stronger effect = lower value | activity change, % at 57.5 µM | 4.7% of 360,000 active | AID 743279; in the data active = activity change below about -50%; inconclusive = mostly about -30% to -49%
#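 Secreted IL-1B measured by AlphaLISA bead assay after 16 h compound exposure of THP-1 cells; compounds (final up to 57.5 uM) added 1 h before LPS (250 ng/mL) and ATP (1.25 mM) stimulation; lower signal means less secretion.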
# HT1080 IDH1KD tx – toxicity to HT-1080 IDH1 knockdown cells (counter line); HT-1080 IDH1 knockdown viability, ATP luminescence, 48 h; Potency, µM (titrated, usually from 46.1 µM), inactives show at the top dose activity, negative = toxicity, actives largely listed as cytotoxic; 2% of 360,000 active; AID 686971;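 also: potency is read from the fitted curve at half-maximal effect; 0% = DMSO wells and -100% = cell-free medium wells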
#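 Cytotoxicity counter-line: IDH1KD HT-1080, 48 h, CellTiter-Glo. Curves classed by r2, magnitude and activity.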
# Numbers without * were called inactive; u = inconclusive; x = no result shown; [ ] = another dose, or the depositor's remark. The list is not random: actives were taken first. Their share in the collection is about 19%. Unless noted, calls follow the shape of the dose curve; as a rule, active = well fitted curve in the direction sought with a large enough effect; inconclusive = small, poorly fitted or top-dose-only effect, or another doubt; inactive = no such curve, though single readings can be large; an effect the other way counts as inactive or inconclusive. Unless noted, % is scaled to controls: 0 for no effect and ±100 for the full control effect.
SMILES,uPA generation,DT40 TDP1 no CPT,TDP1 cell CPT,HT1080NT lethal,IL1B secr inh,HT1080 IDH1KD tx
Brc1ccc2nc(N3CCN(c4ccccc4)CC3)sc2c1,6%,-4%,3%,u,-74*,21%
COCCn1c(C)cc(O)c(C(c2ccccc2Cl)N2CCCCC2)c1=O (configuration not stated),x,2%,0%,x,x,x
CC1(C)CC(=O)c2cc(C(=O)Nc3ccc(Br)cc3)c(=O)n(-c3ccc(Cl)cc3)c2C1,x,5%,-1%,x,x,x
O=C(CN1CCCC1)NC(c1ccccc1)c1ccccc1,5%,16µM*,21µM*,u,-1,u
CCn1c(CCNC(=O)c2ccc(C)cc2)nnc1SCc1ccc(Cl)c(Cl)c1,-1%,23µM*,21µM*,-13%,u,-13%
O=C(NC1CCCCC1)NC1CCCCC1,x,-13%,-21%,x,x,x
COc1cc(NC(=O)Cn2c(=O)n(-c3cccc(C)c3)c(=O)c3c(C)c(C)sc32)cc(OC)c1,11%,-29%,21µM*,-13%,-6,-28%
CC(=O)O[C@H]1CC[C@H]2[C@@H]3CCc4cc(O)ccc4[C@H]3CC[C@]12C,-18%,u,u,18µM*,8,u
Cc1cc(Nc2ccc([N+](=O)[O-])cc2)nc2ccccc12,3%,-7%,0%,u,0,u
Cc1ccc2cc(C#N)c(NCCNC(=S)NCCCN(C)C)nc2c1C,10µM*,26µM*,u,21µM*,u,u
Cc1ccccc1-c1cccc(CN2CCc3nnc(C(C)NC(=O)c4cccnc4)n3CC2)c1 (configuration not stated),x,-5%,-5%,x,x,x
CC1CCn2c(nc3cc(C(=O)NCc4ccccc4)ccc32)C1 (configuration not stated),x,-27%,3%,x,x,x
CC(=O)N1c2ccc(S(=O)(=O)N3CCCC(C(=O)N4CCCC(C)C4)C3)cc2CC1C (configuration not stated),-2%,u,23µM*,1%,22,-2%
Cc1ccc(S(=O)(=O)N2CC3(O)CN(C(=O)OC(C)C)N(C(=O)OC(C)C)CC3(OC(=O)Nc3cccs3)C2)cc1 (configuration not stated),x,18µM*,u,-14%,-80*,-2%
O=C(CN1C(=O)NC2(CCCCCC2)C1=O)Nc1ccc2c(c1)CCC2,-7%,12µM*,u,-12%,9,-17%
Cc1c(C(=O)Nc2ccccc2)cnn1-c1ccccc1,u,-29%,-3%,-15%,u,-1%
Cc1ccc2nc(-c3ccc4c(c3)NC(=O)CO4)cn2c1,-11%,u,0%,27%,21,11%
CC(C)S(=O)(=O)c1oc(-c2cccs2)nc1S(=O)(=O)c1ccc(F)cc1,x,0.46µM*,0.65µM*,x,x,x
COc1ccc(OC)c(NC(=O)N2c3ccccc3Sc3ccccc32)c1,x,u,18µM*,x,x,x
CC(C)CCNC(=S)Nc1ccc(Br)cc1,0%,16µM*,u,17%,-1,-7%
O=C(CCCCn1c(=O)c2ccccc2n(Cc2ccccc2F)c1=O)NC1CCN(Cc2ccccc2)CC1,-1%,16µM*,u,15%,-6,9%
CCN(CC)S(=O)(=O)c1ccc(N2CCOCC2)c(NC(=O)c2cc(C)cc(C)c2)c1,-19%,18µM*,7.3µM*,-1%,-51*,-10%
O=c1oc2ccccc2c(O)c1/C=N/c1ncccn1,2%,-10%,-13%,0%,12,-25%
O=C(COc1ccccc1C(=O)Nc1ccccc1)Nc1ccccc1-c1ccccc1,x,u,13µM*,x,x,x
C=CCN1C(c2ccccc2)=CS/C1=C(\C#N)c1nnc2n1CCCCC2,12%,u,u,5%,-17,-5%
SMILES,uPA generation,DT40 TDP1 no CPT,TDP1 cell CPT,HT1080NT lethal,IL1B secr inh,HT1080 IDH1KD tx
CC1CCCN(S(=O)(=O)c2ccc(NC(=O)CN3C(=O)NC(C)(c4ccccc4)C3=O)cc2)C1 (configuration not stated),-2%,u,-28%,-4%,-52*,-3%
COc1ncnc2c1ncn2CCCNCCCN1CCCC1=O,x,-23%,4%,15%,8,1%
CCOC(=O)N1CCN(C(=O)c2[nH]c(C(F)(F)F)nc2-c2ccccc2)CC1,x,16µM*,16µM*,u,-10,u
O=C(Nc1nccs1)C1CC(=O)N(Cc2ccco2)C1 (configuration not stated),3%,-4%,5%,3%,4,3%
COc1ccc(CNC(=O)COc2cc3c(c4oc(=O)cc(C)c24)CCC(C)(C)O3)cc1,4%,u,u,9%,u,7%
Cc1cccc2cc(CN(C(=O)c3ccc(N4CCCCC4)cc3)C3CC3)c(N3CCC(O)CC3)nc12,x,-24%,-1%[9.04 µM],x,x,x
Cc1ccc(NC(=O)CCl)c(C)c1,x,26µM*,u,u,-99*,u
CCN(CCCNC(=O)CN1N=C(c2ccccc2)CCC1=O)c1cccc(C)c1,x,-19%,-13%,x,x,x
COc1ccc(NC(=O)N2CCCC3(CCN(C(=O)c4cnccn4)CC3)C2)cc1,x,-11%,3%,x,x,x
O=C(NCc1cc(Cl)cc(Cl)c1)c1csc([C@@H]2C[C@H](O)[C@@H](CO)O2)n1,x,-11%,-26%,-3%,-4,0%
Cc1ccc2ncccc2c1,2%,-10%,-5%,22%,22,2%

# Assay outcomes from PubChem BioAssay.
